We go through eleven molecules from PubChem BioAssay (Tox21).

Experiment [1] can be described thus: qHTS RealTime-Glo MT Cell Viability Assay in HepG2 cells - 8 hour (AID 1224873). Further: nearly all actives have a fitted effect of over 55% in size. Further: potency means the concentration at half of the fitted maximal effect. In outline:
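Real-time viability: cells seeded at 600 per well together with NanoLuc and cell-permeant prosubstrate, compounds added after 5 h incubation. Luminescence tracked at 0, 8, 16, 24, 32 and 40 h of exposure.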
On the technique in general: In qHTS, concentration-response curves come from the screen itself.

The nature of experiment [2]: qHTS RealTime-Glo MT Cell Viability Assay in HEK293 cells - 40 hour (AID 1224874). Further: nearly all actives have a fitted effect of over 50% in size. Further: potency means the concentration at half of the fitted maximal effect. The note with it: RealTime-Glo luminescence; max response: stronger effect = lower value. In a few lines: (§1)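 HEK293 cells mixed with RealTime-Glo reagents (NanoLuc plus cell-permeant prosubstrate) at 600 cells/well, preincubated 5 h at 37 C/5% CO2, then given 23 nL compound in DMSO. Nonlytic luminescence from viable cells was read at 0, 8, 16, 24, 32 and 40 h.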

Experiment [3] can be described thus: A CellTox Green Cytotoxicity Assay to monitor cytotoxicity in HEK293 cells - 24 hour (AID 1224875). Further: nearly all actives have a fitted effect of over 45% in size. Further: potency means the concentration at half of the fitted maximal effect. In outline:
(§2)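 HEK293 cells premixed with CellTox Green dye were seeded at 600 cells/well and left 5 h at 37 C/5% CO2 before pin transfer of 23 nL compound in DMSO. Fluorescence from dye bound to dead-cell DNA was read during 40 h treatment.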

Experiment [4] is described as follows: qHTS RealTime-Glo MT Cell Viability Assay in HepG2 cells - 32 hour (AID 1224877). Further: nearly all actives have a fitted effect of over 55% in size. Further: potency means the concentration at half of the fitted maximal effect. In a few lines:
(§3)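 Cell number in HepG2 cultures estimated from NanoLuc luminescence generated by metabolic reduction of a prosubstrate by living cells. The homogeneous, nonlytic format allowed repeated reads at 0, 8, 16, 24, 32 and 40 h of compound exposure.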

Experiment [5] is described as follows: A CellTox Green Cytotoxicity Assay to monitor cytotoxicity in HepG2 cells - 40 hour (AID 1224879). Further: nearly all actives have a fitted effect of over 40% in size. Further: potency means the concentration at half of the fitted maximal effect. In outline:
(§4)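 HepG2 cells were seeded together with the CellTox Green dye at 600 cells/well, left 5 h at 37 C/5% CO2, then given compounds in DMSO. Fluorescence from dye bound to dead-cell DNA was read repeatedly over 40 h of treatment at 37 C.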

Experiment [6] can be described thus: qHTS RealTime-Glo MT Cell Viability Assay in HEK293 cells - 0 hour (AID 1224880). Further: top concentration of the series differs between compounds; nearly all actives have a fitted effect of over 45% in size. In a few lines:
as §1

Experiment [7] in a line: A CellTox Green Cytotoxicity Assay to monitor cytotoxicity in HEK293 cells - 32 hour (AID 1224881). Further: nearly all actives have a fitted effect of over 40% in size. Further: potency means the concentration at half of the fitted maximal effect. In a few lines:
as §2

Experiment [8] can be described thus: A CellTox Green Cytotoxicity Assay to monitor cytotoxicity in HepG2 cells - 0 hour (AID 1224882). Further: nearly all actives have a fitted effect of over 35% in size. In a few lines: as §4
Experiment [9] is described as follows: A CellTox Green Cytotoxicity Assay to monitor cytotoxicity in HepG2 cells - 32 hour (AID 1224883). Further: nearly all actives have a fitted effect of over 50% in size. Further: potency means the concentration at half of the fitted maximal effect. In a few lines:
as §4

Experiment [10] in a line: qHTS RealTime-Glo MT Cell Viability Assay in HEK293 cells - 24 hour (AID 1224886). Further: nearly all actives have a fitted effect of over 50% in size. Further: potency means the concentration at half of the fitted maximal effect. In a few lines: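 Homogeneous bioluminescent viability format in HEK293 cells (600 cells/well). Following 5 h at 37 C/5% CO2, 23 nL compound was pintooled; the signal was measured repeatedly during 40 h incubation.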
Experiment [11] is described as follows: qHTS RealTime-Glo MT Cell Viability Assay in HEK293 cells - 8 hour (AID 1224887). Further: nearly all actives have a fitted effect of over 50% in size. Further: potency means the concentration at half of the fitted maximal effect. In outline:
as §1

The nature of experiment [12]: A CellTox Green Cytotoxicity Assay to monitor cytotoxicity in HEK293 cells - 16 hour (AID 1224888). Further: nearly all actives have a fitted effect of over 35% in size. In a few lines: as §2
Experiment [13] in a line: qHTS RealTime-Glo MT Cell Viability Assay in HepG2 cells - 0 hour (AID 1224889). Further: nearly all actives have a fitted effect of over 50% in size. In a few lines: as §3
Experiment [14] is described as follows: A CellTox Green Cytotoxicity Assay to monitor cytotoxicity in HepG2 cells - 8 hour (AID 1224890). Further: nearly all actives have a fitted effect of over 45% in size. Further: potency means the concentration at half of the fitted maximal effect. In outline: as §4
A short description of experiment [15]: qHTS assay to identify small molecule antagonists of the estrogen receptor alpha (ER-alpha) signaling pathway using the BG1 cell line in the presence of 0.1 nM 17-beta-estradiol - cell viability counter screen (AID 1259241). Further: nearly all actives have a fitted effect of over 40% in size. Further: potency means the concentration at half of the fitted maximal effect. In a few lines: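 In this screen, hormone-deprived VM7Luc4E2 cells were seeded at 4,000 per well, dosed with compound and 0.1 nM estradiol final, and incubated 22 hr at 37C and 5% CO2; fluorogenic live-cell protease signal reported viability.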

The nature of experiment [16]: qHTS assay to identify small molecule antagonists of the androgen receptor (AR) signaling pathway using the MDA cell line in the presence of 0.5 nM R1881 - cell viability counter screen (AID 1259242). Further: nearly all actives have a fitted effect of over 45% in size. Further: potency means the concentration at half of the fitted maximal effect. In a few lines:
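MDA-kb2 cells (human breast carcinoma, stably carrying MMTV-luciferase reporter) were exposed to compounds with 0.5 nM R1881 (final) for 16 hr at 37C, 0% CO2; viability then read as live-cell protease fluorescence (CellTiter-Fluor, 30 min) in the same wells.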

Experiment [17] is described as follows: A CellTox Green Cytotoxicity Assay to monitor cytotoxicity in HepG2 cells - 24 hour (AID 1224878). Further: nearly all actives have a fitted effect of over 45% in size. Further: potency means the concentration at half of the fitted maximal effect. In a few lines:
as §4

Experiment [18] in a line: A CellTox Green Cytotoxicity Assay to monitor cytotoxicity in HEK293 cells - 8 hour (AID 1224884). Further: nearly all actives have a fitted effect of over 35% in size. In outline:
as §2

Experiment [19] in a line: qHTS RealTime-Glo MT Cell Viability Assay in HepG2 cells - 16 hour (AID 1224885). Further: nearly all actives have a fitted effect of over 50% in size. Further: potency means the concentration at half of the fitted maximal effect. In outline:
as §3

Experiment [20] can be described thus: A CellTox Green Cytotoxicity Assay to monitor cytotoxicity in HepG2 cells - 16 hour (AID 1224876). Further: nearly all actives have a fitted effect of over 45% in size. In a few lines: as §4

Each structure is given as a SMILES string. “And” between values parts separate entries of the source, which are not always exact repeats. Equal entries are not always repeated. Records with an inconclusive call do not appear. Some structures have more than one record in an assay (separate samples or runs), and their calls can disagree. The source made the active and inactive calls. The call rests on the fitted dose curve; in most records, active means well fitted curve in the direction sought with a large enough effect in the repeat runs; inconclusive means weak or mixed curves; inactive means no such curve, though single readings can be large; an effect the other way counts as inactive or inconclusive.
On the % scale 0 is the no-effect control and ±100 the full control effect.

Consider `CCO[Si](C)(C)OCC`, for which the Potency result in experiment [1], in [3], in experiment [4], in [5], in [6] and in experiment [7] was “inactive” throughout. For the same molecule, the Potency result in [8], in [9], in experiment [10], in [11], in experiment [12] and in experiment [13] was “inactive” each time. In addition, the Potency result in experiment [14], in [15] and in [16] was “inactive” throughout. Besides, the max response in experiment [2] is -0.247% (inactive).

Regarding `CCc1c(C(=O)O)c(=O)cnn1-c1ccc(Cl)cc1`, the Potency entry in experiment [1], in experiment [3], in experiment [4], in experiment [17], in [5] and in [6] was “inactive” in each case. The Potency result in experiment [7], in experiment [8], in [9], in [18], in experiment [19] and in [10] was “inactive” each time. For the same molecule, the Potency result in [11], in experiment [12], in [13], in [15] and in experiment [16] was “inactive” each time. Further, in experiment [2], the max response was 18.5% (inactive).

Regarding `C/C=C/CO`, the Potency result in experiment [1], in experiment [3], in experiment [4], in [17], in [5] and in [6] was “inactive” throughout. The Potency entry in [7], in [9], in experiment [18], in experiment [19], in experiment [10] and in experiment [11] was “inactive” each time. For the same molecule, the Potency result in experiment [12], in experiment [13], in experiment [14], in experiment [15] and in experiment [16] was “inactive” in each case. Moreover, the max response in experiment [2] was 8.59% (inactive).

Consider `C/C=C/C(=O)Oc1c(CCCCCC(C)C)cc([N+](=O)[O-])cc1[N+](=O)[O-]`, for which the Potency in [1] was 21.9 µM (active); in experiment [2], 7.76 µM (active); in [3], 38.9 µM (active); in [4], 38.9 µM (active); in experiment [17], 38.9 µM (active); in [5], 38.9 µM (active). The Potency was 38.9 µM (active) in [7]; 38.9 µM (active) in experiment [9]; 21.9 µM (active) in experiment [19]; 19.5 µM (active) in experiment [10]; 27.3 µM (active) in experiment [15]; 15.4 µM (active) in experiment [16]. Moreover, the Potency entry in [6], in [8] and in [14] was “inactive” each time.

On to `Brc1ccccn1`, for which the Potency result in [1], in experiment [3], in [4], in experiment [17], in [5] and in experiment [6] was “inactive” each time. Besides, the Potency entry in [7], in experiment [8], in [9], in [18], in experiment [19] and in experiment [10] was “inactive” throughout. The Potency result in experiment [11], in experiment [12], in experiment [13], in experiment [15] and in experiment [16] was “inactive” in each case. Also, the max response in experiment [2] is -0.513% (inactive).

As to `Cc1ccc(-n2[nH]c(C)c(N=Nc3cccc(-c4cccc(C(=O)O)c4)c3O)c2=O)cc1C`, the Potency entry in [1], in [3], in experiment [20], in experiment [17], in experiment [5] and in experiment [6] was “inactive” in each case. Further, the Potency entry in [7], in [8], in [9], in experiment [18], in experiment [19] and in experiment [11] was “inactive” in each case. The Potency result in experiment [12], in experiment [13] and in [14] was “inactive” in each case. Further, in [2], the Potency is 21.3 µM (active).

Consider `CN(C)CCN1CCOCC1`, for which the Potency result in experiment [1], in experiment [3], in experiment [4], in [17], in experiment [5] and in experiment [6] was “inactive” throughout. Besides, the Potency result in experiment [7], in experiment [8], in experiment [9], in experiment [19], in experiment [10] and in experiment [11] was “inactive” throughout. The Potency entry in experiment [12], in [13], in experiment [14], in experiment [15] and in experiment [16] was “inactive” in each case. Besides, the max response in experiment [2] is 7.62% (inactive).

For the molecule `c1cc(OCC2CO2)cc(OCC2CO2)c1` (stereo not drawn), the Potency entry in experiment [1], in [3], in [20], in [6], in [7] and in experiment [8] was “inactive” each time. In addition, the Potency entry in experiment [18], in experiment [19], in experiment [11], in experiment [13], in [14] and in [15] was “inactive” throughout. For the same molecule, in experiment [16], the Potency entry was “inactive”. For the same molecule, the Potency in experiment [2] was 12.2 µM (active); in experiment [10], 24.4 µM (active).

With `COc1cccc(OC)c1O`, the Potency entry in experiment [1], in experiment [3], in experiment [4], in experiment [17], in experiment [6] and in experiment [7] was “inactive” throughout. Besides, the Potency entry in experiment [8], in experiment [9], in experiment [18], in [19], in experiment [10] and in experiment [11] was “inactive” throughout. For the same molecule, the Potency entry in experiment [12], in experiment [13], in experiment [14], in experiment [15] and in experiment [16] was “inactive” throughout. For the same molecule, the max response in experiment [2] was 8.86% (inactive).

For the molecule `CCCCCCCOC(=O)c1ccc(O)cc1`, the Potency entry in experiment [1], in experiment [3], in experiment [4], in experiment [6], in experiment [7] and in experiment [8] was “inactive” each time. In addition, the Potency entry in experiment [18], in experiment [19], in experiment [12], in experiment [13], in experiment [15] and in experiment [16] was “inactive” in each case. For the same molecule, the Potency in experiment [2] was 24.6 µM (active) and 19.5 µM (active); in experiment [17], 24.5 µM (active); in experiment [5] it was 24.5 µM (active); in experiment [9] it was 24.5 µM (active); in experiment [10], 24.6 µM (active) and 21.9 µM (active); in experiment [11], 21.9 µM (active). In addition, in [14], the Potency result was “inactive and 38.9 µM (active)”.

For `CC(C)=CCCC(C)CCOC(=O)C(C)C` (stereo not drawn), the Potency result in experiment [1], in experiment [3], in experiment [20], in experiment [4], in experiment [5] and in experiment [6] was “inactive” in each case. For the same molecule, the Potency entry in [7], in [9], in [18], in experiment [10], in [11] and in [12] was “inactive” each time. Besides, the Potency result in experiment [13], in experiment [14], in [15] and in [16] was “inactive” in each case. For the same molecule, the max response in experiment [2] is 12.8% (inactive).
